Compound activity from PubChem BioAssay.
Only some compounds are listed: those with a hit (about 21% of all), similar ones and a draw of the others.
Pf growth 48h: inhibits P. falciparum growth in the first generation, 48 h | P. falciparum luciferase growth in erythrocytes, 48 h | Potency, µM (doses to about 28.7 µM), hits mostly inhibitors | hit rate 5.9% among 310,000 | AID 504832; active = well fitted inhibition curve with a large enough effect; inconclusive = small, poorly fitted or top-dose-only effect, or another doubt; inactive = no such curve, though single readings can be large or run the other way
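Parasite viability was followed by luminescence of a genomically integrated firefly luciferase. Cultures held 0.1% parasitemia at 2% hematocrit (final), incubated under 5% CO2 at 37 C.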
Shiga inhibitor: blocks Shiga toxin action in Vero cells; Vero cells, Shiga toxin protein synthesis inhibition reporter; inhibition, % at 38.7 µM; hit rate 9.2% among 290,000; in the data active = inhibition mostly above about 28%, no sharp cut-off; inactive = mostly below about 43%
NS1 function inh: influenza NS1 inhibition; hit rate 0.4% among 270,000; Potency, µM (doses to about 46.1 µM); note: actives are rising curves; nearly all actives have a fitted effect of over 50% in size
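Recovery from NS1-induced slow growth read by OD600 in budding yeast switched to galactose assay medium (pH 6.0, -URA) at 1:100 dilution. Compound 23 nl per well; the matching strain lacking NS1 serves as control.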
SARS PLP yeast: inhibitors of SARS-CoV papain-like protease in yeast; hit rate 0.19% among 330,000; S. cerevisiae expressing SARS-CoV PLpro, growth rescue; AID 485353; Potency, µM (highest dose often 32.9 µM), most hits filed as activators; note: nearly all actives have a fitted effect of over 55% in size
Cycloheximide cs: counter-screen for Shiga toxin inhibitors: cycloheximide protein synthesis inhibition. cell reporter, cycloheximide protein synthesis inhibition counterscreen. max response, %. hit rate 12% among 300,000; in the data active = max response mostly above about 13%, no sharp cut-off; inactive = mostly below about 14%; note: read at 38.3 µM for the half of the compounds with a filed dose
Pf growth 96h: inhibits malaria parasite growth, 96 h. hit rate 6.9% among 320,000. Potency, µM (series often up to 28.7 µM), hits mostly inhibitors. P. falciparum luciferase reporter growth, 96 h; active = well fitted inhibition curve with a large enough effect; inconclusive = small, poorly fitted or top-dose-only effect, or another doubt; inactive = no such curve, though single readings can be large or run the other way
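P. falciparum expressing integrated firefly luciferase, in erythrocytes at 2% hematocrit, 0.05% parasitemia, incubated with compounds 96 h at 37 C, 5% CO2. Growth inhibition read as loss of luminescence; two-generation exposure targets delayed-death apicoplast inhibitors.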
Of the large screens only hits and unclear results are named; the others gave an inactive call. Unless noted, calls come from the whole dose curve.

CC(=O)n1c2ccccc2c2c(C#N)c(N3CCCCC3)sc21	none (no result: Pf growth 48h, Shiga inhibitor, SARS PLP yeast, Cycloheximide cs, Pf growth 96h)
COC(=O)c1sc(NC(=O)C(C)c2ccccc2)nc1C (stereo unspecified)	Pf growth 96h inconclusive
COc1ccc(NC(=O)O/N=C/c2ccc(N(C)C)cc2)cc1	Shiga inhibitor 57, Cycloheximide cs 33
Cc1ccccc1CNC(=O)CCNS(=O)(=O)c1ccc(OC(F)(F)F)cc1	none (no result: Shiga inhibitor, NS1 function inh, Cycloheximide cs)
CC1CN(C(=O)CSc2nnc(-c3ccccc3)o2)CC(C)O1 (stereo unspecified)	none
Cc1cc(C(=O)COc2cccnc2[N+](=O)[O-])c(C)n1Cc1cccs1	Shiga inhibitor 146.5, Cycloheximide cs 43.4 (no result: NS1 function inh)
CN(CC(=O)Nc1ccc(F)c(F)c1F)C(=O)C1CCC1	none (no result: Shiga inhibitor, NS1 function inh, Cycloheximide cs)
COc1ccc(N(CC(=O)Nc2ccc(C)c(F)c2)S(=O)(=O)c2c(C)noc2C)cc1	Pf growth 48h 13µM, Pf growth 96h inconclusive
CCOc1ccccc1N1CCN(C(=O)c2c(-c3ccccc3Cl)noc2C)CC1	Pf growth 48h 9.28µM
O=C(CCSc1ccccc1)N1CCCC1	Shiga inhibitor 79, Cycloheximide cs 46
Cc1cc(Oc2ccc(-c3nnc(-c4ccccc4)o3)cc2[N+](=O)[O-])ccc1Cl	Pf growth 96h inconclusive
Clc1ccc(CN2CCC(c3ccccc3)CC2)cc1	none
CC(C)Cn1cc(C(=O)N2CCN(c3ccccn3)CC2)c2c3ccccc3n(C)c2c1=O	Pf growth 48h 7.38µM, Pf growth 96h 9.28µM
COC(=O)c1c(C)n(Cc2ccc3c(c2)OCO3)c2ccc(O)cc12	Pf growth 48h inconclusive, Cycloheximide cs 16
CC(=O)c1cccc(N(C(=O)CNC(=O)c2ccco2)C(C(=O)NC2CCCC2)c2ccco2)c1 (stereo unspecified)	none
Cc1nn(C)c(C)c1S(=O)(=O)N1CCC(CO)(CC2CCCCO2)CC1 (stereo unspecified)	Pf growth 96h inconclusive
COc1cccc(NC(=O)Nc2cc(C)ccc2OC)c1	none
C/C(=N\NC(=O)c1sccc1C)c1ccncc1	Shiga inhibitor 109.1, Cycloheximide cs 43.9, Pf growth 96h 7.38µM
O=C(C1CC(=O)N(c2ccc(Cl)cc2)C1)N1CCC(c2nc3ccccc3[nH]2)CC1 (stereo unspecified)	Pf growth 48h 10.4µM, Pf growth 96h inconclusive (no result: Shiga inhibitor, NS1 function inh, Cycloheximide cs)
Cc1ccc(N2C(N)=C(C#N)C(c3cccnc3)C3=C2CCCC3=O)cc1 (stereo unspecified)	Pf growth 48h inconclusive, Pf growth 96h inconclusive
Cc1noc(C)c1-c1ccc2ncnc(NCC3CCN(C)CC3)c2c1	none (no result: Pf growth 48h, NS1 function inh, SARS PLP yeast, Pf growth 96h)
CCn1c(=O)n(-c2ccc(Cl)cc2)c(=O)c2c3c(sc21)COC(C)(C)C3	Pf growth 48h inconclusive, Pf growth 96h 7.4µM
O=C(O)Cn1cc(C(=O)C2CC2)c2ccccc21	none (no result: Pf growth 96h)
Cc1cc(C)n(C(=O)CCCC(=O)n2nc(C)cc2C)n1	none
CCOC(=O)C1CCN(S(=O)(=O)c2cc(Br)cc3c2N(C(=O)C2CC2)CC3)CC1	Pf growth 48h 8.3µM
CCCCOc1ccc(C(=O)N2CCCCCC2)cc1	Shiga inhibitor active, Cycloheximide cs 28
N[C@@H](Cc1ccccc1)P(=O)(O)O	none (no result: Pf growth 48h, Shiga inhibitor, SARS PLP yeast, Cycloheximide cs, Pf growth 96h)
CCC(COC)NCc1cn(-c2ccc(F)cc2F)nc1-c1ccccc1C (stereo unspecified)	Pf growth 48h inconclusive
CSc1ccccc1C(=O)NCCc1ccc(S(=O)(=O)N2CCCCC2)cc1	Pf growth 48h 5.2µM (no result: Pf growth 96h)
COC(=O)c1c(-c2ccc3ccccc3c2)csc1NC(=O)Cc1ccc(OC)c(OC)c1	Pf growth 48h 8.3µM, Pf growth 96h 9.3µM
CC1(C)Cc2cccc(OCC(=O)N3CCN(c4cccc(C(F)(F)F)c4)CC3)c2O1	Pf growth 48h inconclusive, Pf growth 96h inconclusive (no result: Shiga inhibitor, NS1 function inh, Cycloheximide cs)
COc1ccc(C(=O)/C=C/Nc2ccc(S(N)(=O)=O)cc2)cc1OC	Cycloheximide cs 14.0, Pf growth 96h inconclusive
CN(C(=O)COC(=O)c1cccc(F)c1)c1ccccc1	Cycloheximide cs 12.6
CCC(C)N1C(=O)S/C(=C/c2ccc3c(c2)n(C)c(=O)n3C)C1=O (stereo unspecified)	Cycloheximide cs 30 (no result: NS1 function inh)
COc1cccc(-c2nc(CS(=O)(=O)CC(=O)NCCN3CCOCC3)c(C)o2)c1	Pf growth 96h inconclusive
Cc1nc(N)sc1N=Nc1ccc(Br)cc1	Shiga inhibitor 127.3, Cycloheximide cs 65.3 (no result: Pf growth 48h)
C/C(=N\Nc1ccc(C(F)(F)F)cn1)c1ccncc1	Shiga inhibitor 101, Cycloheximide cs 24 (no result: NS1 function inh)
CCOC(=O)c1c(S(=O)(=O)NCCCc2ccco2)c(C)n(C)c1C	none
CCC(C)[C@H](NC(=O)[C@@H]1CSC2c3ccccc3C(=O)N21)C(=O)NCc1ccncc1 (stereo partly specified)	Pf growth 96h inconclusive
Cc1cccn2c(N)c(-c3ccccc3)nc12	Cycloheximide cs 20, Pf growth 96h inconclusive
C=CCc1ccccc1Oc1cc(OC)nc(N)n1	none (no result: Shiga inhibitor, NS1 function inh, Cycloheximide cs)
COc1ccc(C/C(N)=N/OC(=O)c2cccs2)cc1	none (no result: NS1 function inh)
CN1C(=O)NC(c2cccc(F)c2)C2=C1CC(C)(C)CC2=O (stereo unspecified)	none
Cc1cc(N/N=C/c2ccc(Cl)cc2Cl)nc(NCc2ccccc2)n1	Pf growth 48h 0.329µM, Pf growth 96h inconclusive
O=C(NCCCNc1ccnc2cc(Cl)ccc12)c1ccccc1F	Pf growth 48h 0.47µM, Pf growth 96h 0.41µM
COc1ccccc1N1CCN(C(=O)Nc2cccc(Cl)c2)CC1	none (no result: Pf growth 48h)
O=C(CCc1ccccc1)NNC(=O)C12CC3CC(CC(C3)C1)C2	Cycloheximide cs 21
